Laboratory results reported in PubChem BioAssay AID540313 (Sanford-Burnham Center for Chemical Genomics, 2011).
Where “and” joins values, the source holds several entries; their conditions need not be identical. Equal entries are not always repeated. The campaign covered roughly 2,500 compounds. Fewer than 10 were called active. Not all results are given here. A number with no mark means an inactive call.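 How the source made its calls: active means inhibition of at least 30% at 20 µM; inactive means the rest.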

Test: colorimetric readout interference by compounds, confirmation, artefact control for Scp-1 inhibitor project, biochemical, single concentration (AID 540313);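 further: compounds added after enzyme reaction finished so only phosphate colour detection is probed; plate controls were DMSO wells with completed Scp-1 reaction for no effect and substrate wells lacking enzyme for full effect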
Details: Colorimetric interference counterscreen, malachite green absorbance 630 nm; at 20 µM; stronger effect = higher value

SMILES	apparent inhibition (interference)
Cn1c(N)c(C(=O)COC(=O)c2ccc3ccccc3c2)c(=O)n(C)c1=O	-13.1%
N/C(=N\OC(=O)N1c2ccccc2Sc2ccccc21)c1ccc(Br)cc1	-18.1%
O=[N+]([O-])c1cc(S(=O)(=O)Nc2cccc(Cl)c2)ccc1N=Nc1c(O)[nH]c2ccccc12	-15.6%
CCOC(=O)C1CCCN(C(=O)CN(c2ccc(OC)cc2)S(=O)(=O)c2c(C)noc2C)C1 (stereo not given)	-13.4%
C[n+]1ccc(C(=O)NCc2ccccc2)cc1	-18.9%
CCOC(=O)C1=C(C)c2ccccc2OC1(C)C(=O)OCC (stereo not given)	-21.7%
O=C(CNC(=O)C(c1ccccc1)c1ccccc1)N/N=C\c1ccc2c(c1)OCO2	-8.18%
CCC(=O)Nc1ccccc1N1CCN(S(C)(=O)=O)CC1	-13.4%
C=Cc1ccc(C(=O)N2CCCC(CCC(=O)N3CCN(c4ccccn4)CC3)C2)cc1 (stereo not given)	-12.3%
CCc1ccc(NC(=O)CS(=O)CC(=O)NCCCc2ccccc2)cc1 (stereo not given)	-6.8%
O=C(CCS(=O)(=O)c1ccc(Br)cc1)NCCc1ccc(Cl)cc1	-10.1%
Cc1ccc(NC(=O)COc2ccc(/C=N\NC(=O)c3cccnc3)cc2)cc1C	-15.6%
O=C(CCNC(=O)c1ccccc1)NN=Cc1ccc(Br)o1	-15.3%
O=C(NN1C(=O)C2C3C=CC(O3)C2C1=O)c1ccccc1 (stereo not given)	-7.63%
COc1ccc(Cc2nnc(NC(=O)Cc3cccs3)s2)cc1	-7.35%
CCCCSc1nnc(-c2ccc(C)cc2)o1	-17.8%
CSc1ccc(/C=N/NC(=O)c2cccc(Cl)c2)cc1	-14.2%
Cc1oc2c(C)c3oc(=O)c(CC(=O)N[C@@H](CC(C)C)C(=O)N[C@@H](Cc4ccccc4)C(=O)O)c(C)c3cc2c1C	-9.01%
O=C(c1cc2c(s1)CCC2)N1CCN(c2ccccc2)CC1	-15.9%
COc1ccc(S(=O)(=O)c2c[nH]c(=S)[nH]c2=O)cc1Cl	-5.98%
COCCCn1c(Cc2csc(Nc3cccc(Cl)c3)n2)nnc1SCC(=O)OC1CCCCC1	-7.61%
C=CC1C(OC2OC(CO)C(O)C(O)C2O)OC=C(C(=O)OC)C1CC1CC(=O)CC(CC(=O)CCc2ccc(O)cc2)O1 (stereo not given)	-16.9%

SMILES	apparent inhibition (interference)
COC(=O)c1ccc(-c2c(-c3ccccc3)ncc3cc(OC)c(OC)cc23)cc1	-3.78%
CCOc1ccc2nc(N(CCCN(C)C)C(=O)c3ccc(C(=O)c4ccccc4)cc3)sc2c1	-0.21%
COc1cc(/C=C/C2=CC(C)(C)NC(=S)N2)cc(OC)c1OC	-12%
COC(=O)CNC(=O)C(CCSC)NC(C)=O (stereo not given)	-13.1%
COc1cc(SC)ccc1C(=O)NNC(=O)C1COc2ccccc2O1 (stereo not given)	-1.3%
COC(=O)C[n+]1cccc2ccccc21	-9.28%
CC1=NN(C(=O)CCc2ccccc2O)C(O)(C(F)(F)F)C1 (stereo not given)	-14%
Cc1c(Cl)cnc(NC(=O)COC(=O)c2ccc(S(=O)(=O)NCc3ccco3)cc2)c1Cl	-10.4%
O=C(COc1ccc(-n2cnnn2)cc1)Nc1ccccc1Cl	-15.1%
COc1ccc(N2CCN(C(=O)CSc3nc4cc(OC)c(OC)cc4cc3C#N)CC2)cc1	-7.08%
O=C(N/N=C/c1ccco1)c1ccc(C(=O)N/N=C/c2ccco2)o1	-14.2%
C[N+](C)(C)CCNC(=O)c1cc[n+](Cc2ccccc2)c(/C=N/O)c1	-12%
Cc1cc(C(=O)OCC(=O)NCc2ccco2)c(C)n1-c1ccccc1	-9.53%
COc1cc(Cl)cc(C2NC(=O)NC(C)=C2C(=O)NCc2ccccc2)c1O (stereo not given)	-16.4% and -17.8%
O=C(COC(=O)c1cnc(Cl)c(Cl)c1)NCc1ccco1	-17.8%
O=C(COC(=O)c1ccccc1O)NCc1ccco1	-13.4%
COc1cccc(CC(=O)OCC(=O)NCc2ccc3c(c2)OCO3)c1	-8.18%
CC(C)CCOc1ccc(C(=O)C[N+]2(C)CCOCC2)cc1	-0.2%
CO/N=C(\C(=O)N[C@@H]1C(=O)N2C(C(=O)O)=C(COC(C)=O)CS[C@H]12)c1csc(N)n1 (stereo in doubt)	-15.6%
O=c1[nH]n(-c2ccc([N+](=O)[O-])cc2)c(=O)c2ccccc12	-12.9%
CCCCCN1CC(O)=C(c2nc(-c3ccc(Cl)cc3)cs2)C1=N	-5.98%
CC(=O)Nc1ccccc1Sc1ccc2c3c(cccc13)C(=O)N(c1ccc(C)cc1)C2=O	-10.1%

SMILES	apparent inhibition (interference)
Cc1ccc(C2(C)NC(=O)N(CC(=O)Nc3ccccc3C(=O)N3CCCCC3)C2=O)cc1 (stereo not given)	-11.4%
O=C1CCC(CCC(=O)N2CCCC(C(=O)c3ccc(Cl)cc3)C2)=NN1 (stereo not given)	-3.23%
Cc1ccc(NC(=O)COC(=O)C2C3CC4OC(=O)C2C4C3)cc1Cl (stereo not given)	-4.6%
CC(C)c1ccc(NC(=S)NNc2ccc(Cl)c(C(=O)O)c2)cc1	-8.44%
COc1ccc(Cl)cc1NC(=O)CCS(=O)(=O)c1ccc(Br)cc1	-18.6%
CS(=O)(=O)C1=NN2C(=N)/C(=C\c3ccc(OCCOc4ccccc4)cc3)C(=O)N=C2S1	-4.6%
CC[n+]1c(C)n(-c2ccccc2)c2ccc(NC(C)=O)cc21	-13.9%
Cc1ccc(NC(=O)c2cc(-c3ccc(C)o3)nc3ccccc23)nc1	-3.5%
O=C(Nc1cccnc1)c1cc2cc(Br)ccc2oc1=O	-8.18%
C[C@H](CO)N1C[C@H](C)[C@@H](CN(C)C(=O)NC2CCCCC2)Oc2ccc(NC(=O)c3ccncc3)cc2C1=O	-14.8%
O=C(Nc1cccc(F)c1)c1cc(-c2ccco2)nc2ccccc12	-4.88%
COc1ccc(NC(=O)CN(C)C(=O)/C=C/c2cn(Cc3ccccc3)nc2-c2cccnc2)cc1	-11.7%
Cc1ccn2c(=O)nc(SCC(=O)NCc3ccc4c(c3)OCO4)nc2c1	-8.16%
N#Cc1ccccc1CN1C(=O)S/C(=C/c2cccn2-c2cccc(C(=O)O)c2)C1=O	-14.7%
Cc1ccc(CCNC(=O)c2ccc3nc4ccccc4c(=O)n3c2)cc1	0.61%
Cc1ccc(SCC(=O)NC(=O)NCc2ccco2)c(C)c1	-4.05%
O=C(COC(=O)c1ccc(F)cc1F)Nc1ncccn1	-16.9%
CNS(=O)(=O)c1cccc(C(=O)OCC(=O)N2c3ccccc3NC(=O)C2(C)C)c1	-15.3%
COc1cccc2cc(-c3cc(=O)oc4cc(C)c(O)cc34)oc12	-23.3%
COC(=O)c1ccccc1NC(=O)C1(S(=O)(=O)c2ccc(Cl)cc2)CC1	-20.5%
O=C(CCC(=O)N/N=C/c1ccc(Br)o1)N/N=C/c1ccc(Br)o1	-16.4%
